Assay results: PubChem BioAssay AID1851 (National Center for Advancing Translational Sciences (NCATS), 2009)
“And” between values parts separate entries of the source, which are not always exact repeats. Identical values can stand only once. The campaign covered roughly 16,000 compounds. About 5,100 (32%) were called active. Roughly 25% stayed inconclusive and do not appear here. This is one part of the list. A number with no mark means an inactive call. The call rests on the fitted dose curve; in most records, active means well fitted curve in the direction sought with a large enough effect; inconclusive means small, poorly fitted or top-dose-only effect, or effect the other way; inactive means no such curve, though single readings can be large or run the other way.

Molecular target: Cytochrome P450 3A4 (Homo sapiens) (UniProt P08684)
Test: Cytochrome panel assay with activity outcomes
Settings: recombinant CYP, pro-luciferin dealkylation, luminescence, p450-cyp3a4; series mostly up to 57.1 µM
On the % scale 0 is the no-effect control and ±100 the full control effect.

Cytochrome P450 3A4 (Homo sapiens), sequence (P08684 whole entry, looked up): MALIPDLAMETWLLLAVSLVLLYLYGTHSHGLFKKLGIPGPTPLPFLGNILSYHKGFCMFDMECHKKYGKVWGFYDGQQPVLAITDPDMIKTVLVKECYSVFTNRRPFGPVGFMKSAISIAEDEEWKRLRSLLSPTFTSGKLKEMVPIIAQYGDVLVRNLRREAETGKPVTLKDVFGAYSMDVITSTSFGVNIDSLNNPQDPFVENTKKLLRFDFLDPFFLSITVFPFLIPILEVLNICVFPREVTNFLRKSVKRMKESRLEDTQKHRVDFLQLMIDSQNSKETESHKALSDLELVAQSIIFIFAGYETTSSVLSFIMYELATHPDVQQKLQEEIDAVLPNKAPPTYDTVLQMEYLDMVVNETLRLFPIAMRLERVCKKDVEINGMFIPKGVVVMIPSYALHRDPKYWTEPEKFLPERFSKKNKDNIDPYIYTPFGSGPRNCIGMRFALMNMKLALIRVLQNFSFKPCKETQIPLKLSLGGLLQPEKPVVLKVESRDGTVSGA

Row | Structure (SMILES) | AC50 | activity, negative = inhibition
1 | CC(C)NC(=O)N1CC[C@@]2(CCCN(S(C)(=O)=O)C2)C1 | inactive | 
2 | CC(=O)N[C@@H](C(=O)O)C(C)(C)SN=O | inactive | 
3 | CCOc1ccccc1NC(=O)CN1CCC(NC(=O)c2ccccc2)CC1 | inactive | 
4 | COC(=O)c1ccc(/C=N\NC(=O)c2ccc(C)cc2Cl)cc1 | 3.55 µM (active) | 
5 | CCOc1ccc(CC(C(N)=O)C(N)=O)cc1CN(C)C |  | -4.85% [at 2.29 µM]
6 | CCCCC(=O)Nc1nnc(SCC(=O)NC2CCCC2)s1 |  | -12.4% [at 2.29 µM]
7 | Cc1ccc(C(=O)COC(=O)c2ccc3c(c2)C(=O)N(c2cccc4ncccc24)C3=O)cc1C | 1.26 µM (active) | 
8 | NCCCNCCCCNCCCN | inactive | 
9 | COc1cc(C2C(C#N)=C(N)N(Nc3ccccc3)C3=C2C(=O)CC(C)(C)C3)ccc1OCc1cccc(F)c1 (stereo unspecified) | 2.51 µM (active) | 
10 | Nc1nc(SC/C=C\c2ccccc2)c2[nH]cnc2n1 | 2.51 µM (active) | 
11 | Nc1nonc1-n1nncc1-c1ccccc1 | 15.8 µM (active) | 
12 | Cc1c(NC(C)C)c(=O)n(-c2ccccc2)n1C |  | -9.46% [at 25.6 µM]
13 | Cc1ccc(S(=O)(=O)NC(CC(C)C)C(=O)Oc2ccc3c4c(c(=O)oc3c2)CCC4)cc1 (stereo unspecified) | 14.1 µM (active) | 
14 | O=S(=O)(O)c1ccc(N=Nc2ccc3c(S(=O)(=O)O)cccc3c2O)c2ccccc12 |  | -9.88% [at 11.4 µM]
15 | O=[N+]([O-])c1ccccc1N/N=C/c1c[nH]c2ccccc12 | 25.1 µM (active) | 
16 | CC[N+](C)(CC)CCC[n+]1c(-c2ccccc2)c2cc(N)ccc2c2ccc(N)cc21 | 15.8 µM (active) | 
17 | Nc1nc(SCCc2ccccc2)c2[nH]cnc2n1 | 2.51 µM (active) | 
18 | CCC(=O)Nc1ccc2c(c1)C(=O)c1ccccc1C2=O | 7.08 µM (active) | 
19 | N#C/C(=C(\O)C(=O)O)c1ccc(-c2cccc3ccccc23)cc1 |  | -22% [at 11.4 µM]
20 | N#Cc1cccc(C(c2nnnn2C2CCCC2)N2CCCCCC2)c1 (stereo unspecified) | 5.01 µM (active) | 
21 | Cc1c(NC(=O)CN2CCN(c3ccccc3)CC2)c(=O)n(-c2ccccc2)n1C | inactive | 
22 | COc1ccc(-c2nc3cnc(OC)nc3n(Cc3cccc(OC)c3)c2=O)cc1 | 2.51 µM (active) | 
23 | O=S(=O)(O)c1ccc2cc(N=Nc3cc(S(=O)(=O)O)c4cccnc4c3O)ccc2c1 |  | -6.99% [at 11.4 µM]
24 | CN1CCN(/C=N/C2=C(C#N)C(c3ccccc3)C3=C(CC(C)(C)CC3=O)O2)CC1 (stereo unspecified) |  | 1.82% [at 2.29 µM]

Row | Structure (SMILES) | AC50 | activity, negative = inhibition
25 | NCCCCNCCCN | inactive | 
26 | O=C1C2=CC[C@@H]3C(=O)N(c4ccc(F)cc4F)C(=O)[C@H]3[C@H]2[C@H](O)[C@H]2O[C@H]12 |  | -21.3% [at 11.4 µM]
27 | COCCn1c(=O)c(CCc2ccccc2)nc2cncnc21 | 7.94 µM (active) | 
28 | CN(C)CC[C@H](c1ccc(Cl)cc1)c1ccccn1 | inactive | 
29 | O=C(O)c1cc2cc(OCc3ccccc3)ccc2[nH]1 | inactive | 
30 | C[C@@H](c1ccccc1)N1C(=O)[C@H]2[C@@H]3[C@H](O)[C@H](O)CC(=O)[C@H]3CC[C@H]2C1=O |  | -24.3% [at 11.4 µM] and -16.6% [at 11.4 µM]
31 | C=CCOc1c(Br)cc(CNc2ccc(NC(=O)C(C)C)c(OC)c2)cc1OC | 3.55 µM (active) | 
32 | Cc1cnc(CNc2ncnc3ccc(-c4ccc(N(C)C)cc4)cc23)cn1 | 10 µM (active) | 
33 | NC(N)=N/N=C\c1ccc(O)c(C(=O)O)c1 |  | -5.15% [at 11.4 µM]
34 | O=C(O)c1ccc(/C=N\N=C2c3ccccc3-c3ccccc32)cc1 |  | -15.1% [at 11.4 µM]
35 | COC(=O)c1sccc1-c1ccc(C(=O)Nc2cccnc2)o1 | 14.1 µM (active) | 
36 | O=c1c(-c2cccs2)nc2cncnc2n1Cc1ccc(F)cc1 | 12.6 µM (active) | 
37 | Cc1ccc(NC(=O)c2cc(Cl)nc3ccccc23)cc1 | 10 µM (active) | 
38 | FC(F)(F)c1ccccc1-c1cncnc1NCCN1CCOCC1 | 0.794 µM (active) | 
39 | O=C1c2ccccc2C(=O)N1CCCSc1ccccc1 |  | -16.6% [at 11.4 µM]
40 | Cc1cc(Cc2cc(C)cc(C(C)(C)C)c2O)c(O)c(Cc2cc(C)cc(C(C)(C)C)c2O)c1 |  | -19.8% [at 11.4 µM]
41 | N#C/C(=C/c1ccc(N2CCCC2)c([N+](=O)[O-])c1)c1nc2ccccc2[nH]1 | 2.82 µM (active) | 
42 | COCCNc1ncnc2ccc(-c3cccnc3)cc12 | 10 µM (active) | 
43 | COc1ccccc1-c1cncnc1NCc1cccc(C)c1 | 0.1 µM (active) | 
44 | COc1ccc(OCc2nnc(SCC(=O)N3c4ccccc4Sc4ccc(Cl)cc43)o2)cc1 | 3.55 µM (active) | 
45 | O=C(O)C(Cl)(c1ccccc1)c1ccccc1 |  | -5.68% [at 11.4 µM]
46 | O[C@H](CCCN1CCN(c2ncc(F)cn2)CC1)c1ccc(F)cc1 | inactive | 
47 | Cc1cc(NS(=O)(=O)c2ccc(NC(=O)CN3C(=O)c4ccccc4C3=O)cc2)nc(C)n1 | inactive | 
48 | C[C@@H](c1ccccc1)N1C(=O)[C@H]2[C@@H]3[C@H](O)C=CC(=O)[C@H]3CC[C@H]2C1=O |  | -17.4% [at 11.4 µM]

Row | Structure (SMILES) | AC50 | activity, negative = inhibition
49 | CCC(c1nnnn1CC1CCCO1)N(CCN1CCOCC1)Cc1cc2cc(C)ccc2[nH]c1=O (stereo unspecified) | 15.8 µM (active) | 
50 | COCCNc1ncnc2ccc(-c3cccc(NS(C)(=O)=O)c3)cc12 | 15.8 µM (active) | 
51 | COC(=O)C1CCC(C)(C(=O)Nc2ccccc2)C1(C)C (stereo unspecified) |  | -9.58% [at 11.4 µM]
52 | CN(C)CCSCCO |  | -12.3% [at 11.4 µM]
53 | CC(=C/c1ccccc1)/C=N/n1cnnc1 | 12.6 µM (active) | 
54 | CCOC(=O)c1cnn(CCOC(=O)C(C)(C)C)c1NC(=O)C(C)(C)C | 12.6 µM (active) | 
55 | COc1ccc2c(c1)C(=NN)c1cc(OC)ccc1-2 | 20 µM (active) | 
56 | COc1ccccc1CCn1c(=O)c(-c2ccccc2)nc2cncnc21 | 3.98 µM (active) | 
57 | O=C(Oc1c(Br)cc(C(=S)N2CCOCC2)cc1Br)c1ccc(Cl)cc1 |  | -1.32% [at 2.29 µM]
58 | C=CCn1c(SCC)nc2sc3c(c2c1=O)CCc1ccccc1-3 |  | -8.25% [at 2.29 µM]
59 | Cc1[nH]c2ccccc2c1CCNC(=O)c1ccc2c(c1[N+](=O)[O-])C(=O)c1ccccc1C2=O | 8.91 µM (active) | 
60 | Nc1ncnc2nc(N3CCN(CCO)CC3)[nH]c12 |  | -3.68% [at 11.4 µM]
61 | COc1ccc(OCCSc2ncn[nH]2)cc1 | 14.1 µM (active) | 
62 | Cc1ccc(S(=O)(=O)N[C@H]2COC(=O)C/C=C\[C@@H](C)[C@H](NS(=O)(=O)c3ccc(C)cc3)COC(=O)[C@H](C)NC(=O)C/C=C\[C@H]2C)cc1 |  | -35.2% [at 11.4 µM]
63 | Brc1[nH]nc2ccccc12 | inactive | 
64 | COc1ccc(-c2nc3cnc(N4CCN(C)CC4)nc3n(Cc3cccs3)c2=O)cc1 | inactive | 
65 | Cn1cccc1C(=O)N1CCC[C@@]2(CCN(c3cccc(-c4ccccc4)c3)C2)C1 | 7.94 µM (active) | 
66 | COc1ccccc1N1CCN(CCCCNC(=O)c2ccc3ccccc3c2)CC1 | inactive | 
67 | CC(=O)Nc1ccc(NC(=O)C2CCN(S(=O)(=O)c3cccc4nonc34)CC2)cc1 | inactive | 
68 | O=C(Nc1nnc(C2CC2)s1)C1Cc2ccccc2CN1S(=O)(=O)c1ccccc1F (stereo unspecified) | 7.08 µM (active) | 
69 | CN(C)[C@H]1C(=O)C(C(=O)NCN2CCCC2)=C(O)[C@]2(O)C(=O)C3=C(O)c4c(O)cccc4[C@@](C)(O)[C@H]3C[C@@H]12 | inactive | 
70 | COC(=O)C1CC1C(NC(=O)[C@@H]1CCCN1)c1ccccc1 (stereo partly specified) | 12.6 µM (active) | 
71 | Cc1cccc(C(=O)NNC(=O)C(=O)NC(C)(C)C)c1 | inactive | 
72 | Cc1ccccc1C(=O)Nc1ccc(C(=O)NNC(=O)CCCOc2ccc(Cl)cc2Cl)cc1 |  | -18.9% [at 2.29 µM]

Row | Structure (SMILES) | AC50 | activity, negative = inhibition
73 | CN(C)N1C(N)=C(C#N)C(c2cccnc2)C2=C1CC(C)(C)CC2=O (stereo unspecified) | 2.24 µM (active) | 
74 | CCOC(=O)c1c(C)oc2c1c(C=NC1CCS(=O)(=O)C1)c(O)c1ccccc12 (stereo unspecified) | inactive | 
75 | Cc1ccc(S(=O)(=O)N=Nc2c(O)[nH]c3cc(O)c(C(=O)O)cc23)cc1 |  | -1.68% [at 11.4 µM]
76 | Cc1cc(C)nc(SCCc2cccc[n+]2C)n1 |  | -11% [at 11.4 µM]
77 | CCOc1ccc2c(ccc(/C=C\c3cc(C)c4cccnc4c3O)[n+]2C)c1 |  | -23.9% [at 11.4 µM]
78 | FC(F)(F)c1ccccc1-c1ccc2ncnc(NCc3cccnc3)c2c1 | 1.58 µM (active) | 
79 | O=[N+]([O-])C(/C=C(\Cl)[N+](=O)[O-])=C1N(Cc2ccc(Cl)nc2)CCN1Cc1ccc(Cl)nc1 | 14.1 µM (active) | 
80 | CCCCNC(=O)C1CC(=O)N(c2ccc(OC)cc2)C1c1ccc(OC)cc1 (stereo unspecified) |  | 3.58% [at 2.29 µM]
81 | C[N@+]1(CCC(=O)c2ccccc2)CC[C@H]2CC[C@H](C2)C1 |  | -5.07% [at 11.4 µM]
82 | CCCOc1ccc(C(=O)NC(=S)Nc2nc3ccc(C)cc3s2)cc1 |  | 13.6% [at 2.29 µM]
83 | O=C(Nc1ccc(N=Nc2ccccc2)cc1)c1ccc(Cl)cc1Cl | inactive | 
84 | O=C(NNS(=O)(=O)c1cc(Cl)cc(Cl)c1)c1sccc1-n1cccc1 | 7.94 µM (active) | 
85 | Cc1cccc(OCCn2c(S(=O)(=O)O)nc3ccccc32)c1 | inactive | 
86 | CC1=CC(=O)C=CC1(C)C(Cl)(Cl)Cl (stereo unspecified) |  | 2.38% [at 2.29 µM]
87 | O=C(c1ccco1)N1CCC[C@@]2(CCN(C(c3ccccc3)c3ccccc3)C2)C1 | 12.6 µM (active) | 
88 | CCc1c(C)nc(N)n2c(SCC(=O)Nc3ccccc3)nnc12 | 17.8 µM (active) | 
89 | COc1ccc(-n2nc3cc(C)c(NC(=S)NC(=O)c4ccccc4C)cc3n2)cc1 |  | -17.3% [at 11.4 µM]
90 | OCCCNCc1ccccn1 |  | -7.75% [at 11.4 µM]
91 | Cc1ccc(C(=O)NNC(=O)CSc2nnc3c(n2)[nH]c2ccc(F)cc23)cc1 | 1.58 µM (active) | 
92 | C[C@@]1(C(NC(=O)c2ccc(-c3ccccc3)cc2)c2ccc(Cl)cc2)C[C@H]1C1CCCCC1 (stereo partly specified) | inactive | 
93 | O=C(NCCc1cccs1)C1CC(c2c(Cl)cccc2Cl)=NO1 (stereo unspecified) |  | -24.1% [at 2.29 µM]
94 | COc1cccc(-c2nc(CS(=O)(=O)CC(=O)NCCCOC(C)C)c(C)o2)c1 | 7.94 µM (active) | 
95 | C[C@@H](CN1CCC(Cc2ccccc2)CC1)[C@@H](O)c1ccc(O)cc1 | inactive | 
96 | CCOc1ccc(OCC)c(-c2c(=O)n(OCc3ccccc3C(=O)OC)c3ccccc3[n+]2[O-])c1 | 14.1 µM (active) | 
